Where “and” joins values, the source holds several entries; their conditions need not be identical. Identical values can stand only once. Out of some 5,500 compounds screened, about 2,000 (36%) were called active. Roughly 18% stayed inconclusive and do not appear here. Rule as the data show it: active = normalized growth mostly below about 0.91 (no sharp cut-off); inconclusive = no clear call, values can overlap the other calls; inactive = mostly above about 0.92. The list shows a part of the results.
Assay: chemical genetic growth profiling, strain panel (AID 1159580);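 also: tested at 20 µM; growth read once vehicle control cultures reached saturation at 30 °C; 1 = growth at the plate median or of vehicle wells; lower values mean less growth of the strain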
Settings: S. cerevisiae deletion strains, growth OD

Measured: normalized growth

COc1cc([C@@H]2c3cc4c(cc3C(O[C@@H]3O[C@@H]5CO[C@@H](c6cccs6)OC5[C@H](O)[C@H]3O)C3COC(=O)[C@@H]32)OCO4)cc(OC)c1O (stereo not given in full)
inactive: locus YAL013W, strain DEP1, active compounds read low 1.01 | locus YAL021C, strain ccr4, active compounds read low 0.986 | locus YAL026C, strain drs2, active compounds read low 0.957 | locus YAL030W, strain snc1, active compounds read low 0.995 | locus YBL061C, strain skt5, active compounds read low 0.981 | locus YBR009C, strain hhf1, active compounds read low 0.955 | locus YBR021W, strain FUR4, active compounds read low 1 | locus YBR023C, strain chs3, active compounds read low 1.01 | locus YBR171W, strain sec66, active compounds read low 0.981 | locus YBR229C, strain ROT2, active compounds read low 1 | locus YBR231C, strain swc5, active compounds read low 0.997 | locus YBR279W, strain paf1, active compounds read low 0.967 | locus YCL011C, strain gbp2, active compounds read low 0.987 | locus YCL016C, strain dcc1, active compounds read low 1.02 | locus YCL029C, strain bik1, active compounds read low 1.03 | locus YCL061C, strain MRC1, active compounds read low 0.969 | locus YCL069W, strain vba3, active compounds read low 0.971 | locus YCR088W, strain abp1, active compounds read low 0.984 | locus YDL005C, strain med2, active compounds read low 0.971 | locus YDL035C, strain GPR1, active compounds read low 1.02 | locus YDL040C, strain nat1, active compounds read low 0.982 | locus YDL074C, strain BRE1, active compounds read low 0.996 | locus YDL101C, strain DUN1, active compounds read low 1.01 | locus YDL134C, strain PPH21, active compounds read low 1.01 | locus YDL185W, strain tfp1, active compounds read low 1.03 | locus YDL192W, strain arf1, active compounds read low 1.02 | locus YDR001C, strain nth1, active compounds read low 0.985 | locus YDR069C, strain doa4, active compounds read low 0.983 | locus YDR101C, strain arx1, active compounds read low 1 | locus YDR137W, strain rgp1, active compounds read low 0.972 | locus YDR150W, strain NUM1, active compounds read low 0.998 | locus YDR159W, strain sac3, active compounds read low 0.932 | locus YDR162C, strain NBP2, active compounds read low 1.01 | locus YDR195W, strain ref2 0.961 | locus YDR297W, strain sur2, active compounds read low 0.992 | locus YDR318W, strain mcm21, active compounds read low 1.02 | locus YDR334W, strain swr1, active compounds read low 0.972 | locus YDR335W, strain msn5, active compounds read low 0.99 | locus YDR388W, active compounds read low 1.01 | locus YDR392W, strain spt3, active compounds read low 0.97 | locus YDR502C, strain sam2, active compounds read low 1.02 | locus YEL003W, strain gim4, active compounds read low 0.969 | locus YEL037C, strain rad23, active compounds read low 0.964 | locus YEL061C, strain CIN8 (second series), active compounds read low 0.967 | locus YEL061C, strain CIN8, active compounds read low 1 | locus YER015W, strain faa2, active compounds read low 0.989 | locus YER016W, strain bim1, active compounds read low 0.999 | locus YER110C, active compounds read low 1.02 | locus YER111C, strain swi4, active compounds read low 0.98 | locus YER155C, strain BEM2 (second series), active compounds read low 1.01 | locus YER155C, strain BEM2, active compounds read low 1 | locus YER167W, strain BCK2, active compounds read low 1.01 | locus YFR010W, strain ubp6, active compounds read low 0.956 | locus YGL078C, strain dbp3, active compounds read low 1.02 | locus YGL086W, strain mad1, active compounds read low 1.01 | locus YGL167C, strain pmr1, active compounds read low 0.981 | locus YGL173C, strain kem1, active compounds read low 0.983 | locus YGL227W, strain vid30, active compounds read low 0.994 | locus YGL240W, strain doc1, active compounds read low 1.01 | locus YGL248W, strain PDE1, active compounds read low 1 | locus YGL253W, strain hxk2, active compounds read low 0.964 | locus YGR135W, strain pre9, active compounds read low 1.01 | locus YGR229C, strain SMI1, active compounds read low 1 | locus YGR252W, strain gcn5, active compounds read low 1.03 | locus YHR013C, strain ard1, active compounds read low 0.997 | locus YHR027C, strain rpn1, active compounds read low 0.975 | locus YHR030C, strain SLT2, active compounds read low 1 and 1.02 | locus YHR079C, strain IRE1 (second series), active compounds read low 1.02 | locus YHR079C, strain IRE1, active compounds read low 1.01 | locus YHR094C, strain hxt1, active compounds read low 1.01 | locus YHR129C, strain ARP1, active compounds read low 1 | locus YHR142W, strain chs7, active compounds read low 0.981 | locus YHR200W, strain rpn10, active compounds read low 1.01 | locus YIL066C, strain RNR3, active compounds read low 1.01 | locus YIL073C, strain SPO22, active compounds read low 1.04 | locus YIL125W, strain kgd1, active compounds read low 1.01 | locus YIR030C, strain dcg1, active compounds read low 1.02 | locus YJL092W, strain hpr5, active compounds read low 0.977 | locus YJL095W, strain BCK1 (second series), active compounds read low 0.992 | locus YJL095W, strain BCK1, active compounds read low 0.991 and 1 | locus YJL115W, strain asf1, active compounds read low 0.96 | locus YJL129C, strain trk1, active compounds read low 0.993 | locus YJL134W, strain LCB3, active compounds read low 1 | locus YJL154C, strain vps35, active compounds read low 0.979 | locus YJL164C, strain tpk1, active compounds read low 0.962 | locus YJL166W, strain qcr8, active compounds read low 1.01 | locus YJL168C, strain set2, active compounds read low 1.01 | locus YJL187C, strain SWE1 (second series), active compounds read low 1 | locus YJL187C, strain SWE1, active compounds read low 0.984 | locus YJR043C, strain POL32, active compounds read low 0.982
